Screening data (PubChem)
G9a block: inhibitors of human histone lysine methyltransferase G9a. Q96KQ7. G9a H3K9 monomethylation, AlphaScreen, 2 h. actives 8.8% (n = 350,000). Potency, µM (doses to about 102 µM), without a hit: at the top dose activity, negative = inhibition, usual class: inhibitors; note: potency is the fitted concentration of half-maximal effect; % is set by controls: 0 for no effect and ±100 for the full control effect; nearly all actives have a fitted effect of over 75% in size
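G9a (20 nM) was preincubated 15 min with compound, then reacted 2 h at room temperature with 500 nM biotin-H3K9 peptide and 20 µM SAM. Monomethyl-H3K9 detected by AlphaScreen using anti-H3K9me1 antibody.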
HP1b chromo inh: inhibitors of HP1-beta chromodomain binding to methylated histone tails; Potency, µM (highest dose often 114 µM), for inactives: top-dose activity change, negative = inhibition, actives largely listed as inhibitors; AlphaScreen HP1-beta / biotin-H3K9me3 peptide binding; actives 0.56% (n = 390,000); note: potency is the fitted concentration of half-maximal effect; nearly all actives have a fitted effect of over 70% in size
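Compound inhibition of the preformed complex between 50 nM HP1-beta and 50 nM biotinylated H3K9me3 peptide was read by AlphaScreen. Buffer was PBS pH 7.4 with 0.01% Tween-20. Incubations ran 30 min at room temperature, with 10 ug/mL donor/acceptor beads.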
Six1-Eya2 blk: Six1/Eya2 interaction inhibition | Q15475+O00167 | AlphaScreen GST-Six1/His-Eya2 binding, biochemical; active compounds read low | activity change, % (concentration not given with the values) | actives 0.56% (n = 360,000); in the data active = activity change below about -65%; inconclusive = mostly about -30% to -63%; note: % is set by controls: 0 for no effect and ±100 for the full control effect
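Six1/Eya2 binding was read as AlphaScreen signal after compounds were pinned into GST-Six1 plus His-tagged Eya2 (5X stock 250/500 nM) in pH 8.0 Tris/NaCl/TCEP buffer, beads added, then incubated 1 h, 37 C, dark.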
JMJD2A Tudor inh: inhibitors of human JMJD2A Tudor domain; O75164; AlphaScreen JMJD2A-Tudor / H3K4me3 peptide binding; AID 504339; Potency, µM (series often up to 114 µM), without a hit: at the highest dose activity change, negative = inhibition, hits mostly inhibitors; actives 4.4% (n = 390,000); note: potency is the fitted concentration of half-maximal effect; % is set by controls: 0 for no effect and ±100 for the full control effect; nearly all actives have a fitted effect of over 50% in size
Target sequence (O75164 whole entry, looked up, the tested form may be a part): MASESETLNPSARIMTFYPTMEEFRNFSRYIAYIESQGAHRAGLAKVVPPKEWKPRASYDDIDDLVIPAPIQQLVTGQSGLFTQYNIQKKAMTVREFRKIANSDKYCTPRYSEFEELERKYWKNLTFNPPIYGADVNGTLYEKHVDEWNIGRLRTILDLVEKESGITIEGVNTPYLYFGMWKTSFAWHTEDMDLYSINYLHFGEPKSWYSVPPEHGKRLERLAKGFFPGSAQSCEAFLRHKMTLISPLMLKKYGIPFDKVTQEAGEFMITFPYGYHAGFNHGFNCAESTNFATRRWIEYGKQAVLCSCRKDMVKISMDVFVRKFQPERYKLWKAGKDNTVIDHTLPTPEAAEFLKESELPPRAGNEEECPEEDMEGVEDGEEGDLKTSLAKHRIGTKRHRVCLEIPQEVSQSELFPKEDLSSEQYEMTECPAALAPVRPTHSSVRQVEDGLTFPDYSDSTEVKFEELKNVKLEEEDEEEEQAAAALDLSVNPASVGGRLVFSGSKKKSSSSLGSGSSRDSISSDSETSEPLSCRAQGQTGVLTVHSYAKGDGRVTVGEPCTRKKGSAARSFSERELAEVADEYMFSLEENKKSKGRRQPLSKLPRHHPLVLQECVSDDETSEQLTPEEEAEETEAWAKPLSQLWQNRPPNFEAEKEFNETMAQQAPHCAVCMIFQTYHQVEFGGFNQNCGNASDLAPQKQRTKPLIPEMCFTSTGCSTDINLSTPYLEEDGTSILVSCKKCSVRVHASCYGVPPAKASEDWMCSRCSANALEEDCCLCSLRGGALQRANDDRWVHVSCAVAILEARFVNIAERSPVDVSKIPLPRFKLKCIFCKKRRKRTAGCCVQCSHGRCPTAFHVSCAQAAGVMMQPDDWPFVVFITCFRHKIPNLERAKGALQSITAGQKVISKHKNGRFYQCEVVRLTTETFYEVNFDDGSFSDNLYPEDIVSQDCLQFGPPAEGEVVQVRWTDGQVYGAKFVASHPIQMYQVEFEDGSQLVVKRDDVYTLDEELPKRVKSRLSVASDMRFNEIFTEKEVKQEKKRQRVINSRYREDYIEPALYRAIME
BAZ2B block: inhibitors of human BAZ2B bromodomain | AID 504333 | actives 4.4% (n = 360,000) | AlphaScreen BAZ2B-H3K14Ac peptide displacement | Q9UIF8 | Potency, µM (series often up to 114 µM), for inactives: at the top dose activity change, negative = inhibition, hits mostly inhibitors; note: potency is the fitted concentration of half-maximal effect; % is set by controls: 0 for no effect and ±100 for the full control effect; nearly all actives have a fitted effect of over 60% in size
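Inhibition is scored as reduced AlphaScreen emission. The BAZ2B/b-H3(5-23)K14Ac complex (50 nM each) in PBS pH 7.4, 0.01% Tween-20 meets compound (up to 110 uM) for 30 min at RT before bead addition.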
CtBP-E1A inh: CtBP/E1A binding inhibition; AlphaScreen GST-E1A/His-CtBP binding, 1536-well; active compounds read low; activity change, % (test concentration not listed); actives 0.49% (n = 340,000); AID 651724; in the data active = activity change below about -65%; inconclusive = mostly about -30% to -63%; note: % is set by controls: 0 for no effect and ±100 for the full control effect
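GST-E1A and His-tagged CtBP (125 nM each as 5X stock) were preincubated with pin-transferred compound for 2 h at 37 °C in the dark, then glutathione donor and nickel acceptor beads were added for 1 h before AlphaScreen reading.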
The depositor's hits bear a star; u = inconclusive; x = no result given; ! = not active in a repeat; [ ] = remark or other dose. The list is not random: actives were taken first. Their share in the collection is about 10%. Unless noted, calls come from the whole dose curve; as a rule, active = well fitted inhibition curve with a large enough effect; inconclusive = small, poorly fitted or top-dose-only effect; inactive = no such curve, though single readings can be large or run the other way.

SMILES | G9a block | HP1b chromo inh | Six1-Eya2 blk | JMJD2A Tudor inh | BAZ2B block | CtBP-E1A inh
CCOc1ccc(C(=O)C(c2ccccc2)N2CCOCC2)cc1 (stereo unspecified) | 6%[59 µM] | 48% | 20 | -18% | -7% | 23
S=C(NN=C1C2CC3CC(C2)CC1C3)Nc1ccccc1 | u | u | -4 | 50µM* | u | -1
N#CC(c1ccccc1)c1cccc(Cl)n1 (stereo unspecified) | 9% | 60% | 21 | 3% | 8% | -12
CC(=O)c1ccc(N2CCN(C(=O)CCN3C(=S)NC(C)(C)CC3C)CC2)cc1 (stereo unspecified) | 1% | 37% | -5 | -3% | -20% | 2
CC1CCCCN1CCCNC(=O)Cn1ncc2c3ccccc3n(Cc3ccccc3F)c2c1=O (stereo unspecified) | 8%[59 µM] | 27% | x | -9% | -1% | x
C=CCc1ccccc1OCC(O)CNC (stereo unspecified) | 50µM* | 29% | 1 | -14% | 1% | 4
COn1c(=O)c(-c2cccc(Br)c2)[n+]([O-])c2ccccc21 | 7% | 39% | 4 | -7% | -35% | 8
CCc1ccccc1NC(=O)CN1CCCN(Cc2cc(C)ccc2C)S1(=O)=O | u | 50% | x | 14% | -2% | x
CCCn1c(SCC(=O)N2CCN(c3ccc(OC)cc3)CC2)nc2c1c(=O)n(C)c(=O)n2C | 50µM* | 27% | -1 | -20% | -27% | 2
COc1ccc(CC2(C)OC(c3ccc([N+](=O)[O-])cc3)=NN2C(C)=O)cc1 (stereo unspecified) | 11µM* | u | u | u | u | 1
Cc1onc(-c2ccccc2)c1C(=O)NNC(=S)NC(=O)c1ccc2c(c1)OCO2 | 50µM* | -16% | -1 | -36% | -17% | -8
COc1ccc(CCNC2CC(=O)N(CCc3ccccc3)C2=O)cc1 (stereo unspecified) | 6%[12.7 µM] | 15% | 3 | -7% | 3% | 1
CN(Cc1ccccc1)C(=O)c1cccc(N2C(=O)C3CC=CCC3C2=O)c1 (stereo unspecified) | -7%[2.33 µM] | 50% | 0 | 4% | 1% | 3
CC1(C)Cc2c(C#N)c(NCCc3ccccc3)nc(-c3ccco3)c2CO1 | -25% | 3% | 34 | 37% | 0% | 15
Cc1ccc(-c2nc3ncccc3o2)cc1NC(=O)COc1ccc(C(C)C)cc1 | 14µM* | 32% | x | -17% | -6% | x
O=[N+]([O-])c1ccc(NC(=S)N2CCN(c3ccccc3)CC2)cc1 | u | 1% | -16 | -25% | -38% | 0
CN1CCc2nc3sc(C(=O)Nc4cccc(C#N)c4)c(N)c3cc2C1 | 16µM* | -18% | x | u | u | x
CCCCN1C(Nc2ccccc2)=NC[C@@H]1C | 18%[2.33 µM] | 32% | 3 | -9% | -3% | 7
CCCNC(=O)C1(C)CCCN(C(=O)COCc2ccccc2)C1 (stereo unspecified) | x | x | 4 | x | x | 4
COC(=O)/C(=C(/F)SCC(C)=O)C(F)(F)F | 16µM* | x | x | x | -30% | x
Cc1ccc(NC(=O)C(C)n2nnc3sc4c(c3c2=O)CCCC4)cc1Cl (stereo unspecified) | u | 42% | x | -29% | -16% | x
Cc1cc(N)n(-c2ccc(S(=O)(=O)c3ccc(C(C)C)cc3)cc2)n1 | -38% | 20% | -4 | -11% | -38% | 0
CCn1c(=O)c(C(=O)NCCN2CCCCC2)c(O)c2ccccc21 | 56µM* | 17% | -10 | -35% | u | -9
O=C(O)c1ccc(CNc2ncnc3nc[nH]c23)cc1 | x | 32% | x | -8% | x | x
O=S(=O)(NCc1ccc2c(c1)OCO2)c1cccc(S(=O)(=O)N2CCOCC2)c1 | 40µM* | 21% | 0 | -20% | -5% | 5
SMILES | G9a block | HP1b chromo inh | Six1-Eya2 blk | JMJD2A Tudor inh | BAZ2B block | CtBP-E1A inh
S=c1[nH]nc(-c2ccncc2)n1/N=C/c1cccc2ccccc12 | 1.1µM* | x | x | x | -7% | x
COc1ccc(CNC(=O)c2sc3nc4n(c(=O)c3c2C)CCCCC4)cc1 | 14µM* | 3% | x | 89µM* | 16µM* | x
Cc1ccc(NC(=O)N2CCN(C)c3ncccc32)cc1C | -6%[59 µM] | 29% | x | -6% | -11% | x
CCn1c(COc2ccc3c(c2)OCO3)nnc1SCC(=O)c1ccccc1 | 11µM* | 13% | -7 | -18% | u | -6
CCOC(=O)c1c(C)[n+]([O-])c2ccc3c(non3O)c12 | u | 36% | -29 | -34% | u | 8
O=C(CCNC(=O)c1ccco1)Nc1ccccc1N1CCOCC1 | 3%[59 µM] | 42% | 4 | -1% | -24% | 10
COc1ccc(OC)c(C2NC(=O)c3sc(=S)n(-c4ccccc4)c3N2)c1 (stereo unspecified) | 4µM* | 14% | -3 | -31% | u | -6
CCOC(=O)c1c(N)sc(C(=O)OCCOC)c1C | 11µM* | u | 1 | -22%[57.1 µM] | -20% | -23
COc1cc(/C=C(\C#N)c2nc3ccccc3n2C)cc(OC)c1O | 22µM* | 2% | -9 | -26% | -36% | -10
O=C(CSC1=NS(=O)(=O)c2cc(Cl)ccc2N1)c1ccc(Cl)cc1 | 56µM* | 44% | 6 | -11% | -9% | 9
Cc1ccc2nc(SCc3cn4cccnc4n3)[nH]c2c1 | 7% | u | -1 | u | 11% | 0
CCN(CC)S(=O)(=O)c1cc(NC(=O)CN2C(=O)NC3(CCCc4ccccc43)C2=O)ccc1C (stereo unspecified) | 50µM* | 4% | -8 | -22% | -6% | -16
COc1ccc(NC(=O)CSc2nnc(-c3cccs3)o2)cc1 | -2%[59 µM] | 25% | x | -4% | -12% | x
CCOC(=O)c1cc(S(=O)(=O)Nc2cc(F)ccc2C)[nH]n1 | 18µM* | 20%[57 µM] | x | -29% | u | x
CCOC(=O)c1ccc(-n2c(CCC(=O)O)ccc2-c2ccc(Br)cc2)cc1 | 16µM* | u | x | u | 50µM* | x
O=C(/C=C/c1ccco1)N1CCN(S(=O)(=O)c2cccs2)CC1 | 40µM* | u | -5 | u | u | -1
CCCn1c(SCC(=O)c2cc(C)ccc2C)n[nH]c1=O | 7.1µM* | 35% | 0 | -27% | -21% | 4
O=C1C2=C(C(c3ccccc3)=NCCN2)C(c2cccc([N+](=O)[O-])c2)N1c1ccccc1 (stereo unspecified) | 5% | -7% | 6 | 45µM* | -6% | -1
N#CC1(NC(=O)COC(=O)CCCN=C2NS(=O)(=O)c3ccccc32)CCCCC1 | 7% | 37%[57 µM] | 11 | -6% | -3% | 9
COc1ccc(CCNC(=O)CCc2ccsc2)cc1OC | 1% | 7% | 3 | -13% | 8% | -9
CCOC(=O)C1CSc2[nH]c(=O)sc2C1c1ccccc1 (stereo unspecified) | 45µM* | 34% | 0 | -15% | 0% | -3
S=C(NCCCc1cnc[nH]1)NCCCN(Cc1ccc(Cl)c(Cl)c1)c1ccccn1 | x | x | x | 45µM* | x | x
